Compound activity as filed in PubChem BioAssay.
HCV NS3h FP – blocks HCV NS3 helicase binding to DNA. inhibition, % at 100 µM. NS3h Cy5-dT15 DNA binding, fluorescence polarization. hit rate 1.6% among 16,000;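 active = inhibition above the average over every tested compound plus 3 SD, cut at about 40% in these data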
Cy5 interf NS3h – enhances or quenches Cy5 fluorescence in NS3h assay. hit rate 6% among 16,000. AID 720488. Cy5-dT15 DNA with NS3h, fluorescence interference; actives lie on both sides; signal over control mean, under 1 quenches. fluorescence interference ratio at 100 µM;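 active = compound fluorescence over control fluorescence at most 0.8, a quencher, or at least a set upper limit, an enhancer; inactive = ratio between 0.8 and the set upper limit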
HCV NS3h conf – confirmation of hepatitis C virus NS3 helicase inhibitors. hit rate 20% among 240. NS3h binding to Cy5-dT15 DNA, fluorescence polarization. inhibition, % at 100 µM. shares compounds with HCV NS3h FP;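 active = percent inhibition of 50% or more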
SSB FP counter – E. coli SSB-DNA binding inhibition, NS3h counter-screen; shares compounds with HCV NS3h FP; E. coli SSB binding Cy5-dT15, fluorescence polarization; inhibition, % at 100 µM; hit rate 40% among 240; AID 720486;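 active = inhibition of at least 50%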;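 also: displacers lower Cy5 polarization so higher inhibition means more SSB displaced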
Target sequence (P0AGE0 whole entry, looked up): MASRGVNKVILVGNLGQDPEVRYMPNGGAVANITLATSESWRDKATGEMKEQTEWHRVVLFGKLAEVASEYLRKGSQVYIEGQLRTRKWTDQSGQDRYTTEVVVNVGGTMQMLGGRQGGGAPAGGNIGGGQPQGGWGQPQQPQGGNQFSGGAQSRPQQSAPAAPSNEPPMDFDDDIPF
Cy5 SSB fluor CB – enhances or quenches Cy5-DNA fluorescence with E. coli SSB; fluorescence interference ratio at 100 µM; shares compounds with HCV NS3h FP; hit rate 8% among 240; Cy5-dT15/E. coli SSB fluorescence interference; actives lie on both sides;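 active = fluorescence interference ratio at or above 1.2, signal boosting, or at or below 0.8, signal quenching; inactive = ratio between 0.8 and 1.2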;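 also: ratio of compound well signal to mean negative control signal so 1 means no effect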
Cy5 fluor confirm – confirmation counter-screen for HCV NS3 helicase inhibitors: fluorescence interference; Cy5-dT15 DNA/NS3h fluorescence interference counterscreen; shares compounds with HCV NS3h FP; hit rate 44% among 240; AID 720489; fluorescence interference ratio at 100 µM, hits read low;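 active = fluorescence interference ratio at or below 0.8 quencher or at or above a set limitenhancer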;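 also: ratio of compound fluorescence to mean of negative controls so 1 means no interference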
An asterisk follows results filed as active. Rows were chosen to be rich in hits. Some 6.9% of all compounds tested hit in one or more screens of this group.

What do the screens show for `COc1ccccc1OCC(=O)N1CCN(C)CC1`?
HCV NS3h FP: 1; Cy5 interf NS3h: 1

What do the screens show for `COc1ccc(C2c3c(c4ccccc4oc3=O)Oc3c2c(=O)oc2ccccc32)cc1Cn1nc(C)c([N+](=O)[O-])c1C`?
HCV NS3h FP: 2; Cy5 interf NS3h: 1

What do the screens show for `Cc1ccc(C(=O)Nc2ccc(N/C(N)=N\[N+](=O)[O-])cc2)cc1`?
HCV NS3h FP: -2; Cy5 interf NS3h: 1

What do the screens show for `COc1ccc(C=C2C(=O)NC(=O)NC2=O)c(OC)c1`?
HCV NS3h FP: 61*; Cy5 interf NS3h: 0.85; HCV NS3h conf: 46; SSB FP counter: 17; Cy5 SSB fluor CB: 0.99; Cy5 fluor confirm: 0.99

How did O=C1NC(=S)N(c2ccccc2F)C(=O)C1=Cc1ccco1 do in these assays?
HCV NS3h FP: 106*; Cy5 interf NS3h: 0.65*; HCV NS3h conf: 113*; SSB FP counter: 123*; Cy5 SSB fluor CB: 0.77*; Cy5 fluor confirm: 0.83

What do the screens show for `CC(=O)NC1(c2ccccc2)CC(C)N(C)CC1C` (stereo not drawn)?
HCV NS3h FP: 0; Cy5 interf NS3h: 1.1

How did Cc1cc(C=C2C(=O)NC(=S)NC2=O)c(C)n1-c1ccccc1 do in these assays?
HCV NS3h FP: -1; Cy5 interf NS3h: 1

How did COC(=O)N1[C@H](c2ccccc2)[C@@H]1c1ccccc1 do in these assays?
HCV NS3h FP: 13; Cy5 interf NS3h: 0.68*

What do the screens show for `O=S(=O)(c1cc(Cl)c(O)c(Cl)c1)c1cc(Cl)c(O)c(Cl)c1`?
HCV NS3h FP: 2; Cy5 interf NS3h: 1

Results for Cc1nc2ccc(I)cc2c(=O)n1-c1ccc([N+](=O)[O-])cc1Cl ?
HCV NS3h FP: 2; Cy5 interf NS3h: 0.81

How did Cc1cccc(N2C(=O)/C(=C/c3ccc(OCc4cccc(C(=O)O)c4)cc3)C(=O)NC2=S)c1 do in these assays?
HCV NS3h FP: -6; Cy5 interf NS3h: 1

How did CCC1(c2ccccc2)C(=O)NC(=O)N(C(=O)c2cccc(F)c2)C1=O (stereo not drawn) do in these assays?
HCV NS3h FP: 4; Cy5 interf NS3h: 1

What do the screens show for `O=C(Cn1c[n+]([N-][N+](=O)[O-])cn1)Nc1ccc([N+](=O)[O-])cc1`?
HCV NS3h FP: 12; Cy5 interf NS3h: 1

How did COc1ccc(CN2CCNCC2)cc1OC do in these assays?
HCV NS3h FP: -7; Cy5 interf NS3h: 0.99

What do the screens show for `COC(=O)c1cccc(-c2ccc(C=C3C(=O)NC(=S)NC3=O)o2)c1`?
HCV NS3h FP: 21; Cy5 interf NS3h: 0.75*
